Measured values reported in PubChem BioAssay.
Active and inactive are the calls of the source. Unless noted, the rule behind the calls is not given here.

What was measured:
[1] = tested on: Wnt5a (protein binding on small-molecule microarray); assay: small molecules binding Wnt5a protein – biophysical, small-molecule microarray, 635/667 nm fluorescence, primary screen (AID 1142); conditions: 635 nm fluorescence, higher = more signal;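 note: fluorescence read at 667 nm with signal to noise per printed feature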
[2] = ATP-based viability of Huh7 replicon cells – cell-based, CellTiter-Glo luminescence, basal, 48 h, cytotoxicity control for HCV replication inhibitor project, primary screen (AID 1143); conditions: higher = more signal, called active from +8 up or from −8 down;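 note: Huh7 hepatoma cells carrying a hepatitis C replication reporter with no stimulus; test concentration not given here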
[3] = Pseudomonas biofilm growth suppression – PAO1 strain, BacTiter-Glo luminescence, LB-PBS, primary screen (AID 1144); conditions: P. aeruginosa PAO1 biofilm, 12 h, higher = more signal
[4] = basal CRE-LacZ reporter activity in PC12 – cell-based, unstimulated, primary screen (AID 1145); conditions: no forskolin, luminescence, 4.5 h, higher = more signal, called active from +8 up or from −8 down
[5] = forskolin-driven CRE-LacZ activity in PC12 – cell-based, CRE-LacZ reporter, forskolin-stimulated, primary screen (AID 1146); conditions: luminescence, 4.5 h, higher = more signal, called active from +8 up or from −8 down;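 note: PC12 cells with 6xCRE LacZ reporter stimulated by forskolin 10 µM; beta-galactosidase reporter signal reflecting CREB driven transcription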
[6] = target: Streptavidin (Streptomyces avidinii) (UniProt P22629); assay: compounds binding control protein streptavidin – biophysical, small-molecule microarray, 635/667 nm fluorescence, artefact control for SMM compound annotation, primary screen (AID 1147); conditions: higher = more signal;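 note: signal reflects streptavidin binding to arrayed compounds as a control protein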
[7] = probe aInhba binding on compound microarray – biochemical, small-molecule microarray, 635/667 nm fluorescence, primary screen (AID 1148); conditions: higher = more signal;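 note: score merges 667nm spot fluorescence with signal-to-noise for antibody binding to printed compounds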
Torsin-1A (Homo sapiens) [8] = target: Torsin-1A (Homo sapiens) (UniProt O14656); assay: TOR1A wild-type binding on microarray – cell lysate, small-molecule microarray, lysate, 635/667 nm, primary screen (AID 1149); conditions: COS7 hTOR1A-WT lysate, 635 nm fluorescence, higher = more signal
Torsin-1A (Homo sapiens) [9] = target: Torsin-1A (Homo sapiens) (UniProt O14656); assay: torsin A mutant lysate binding on microarrays – cell lysate, small-molecule microarray, COS7 lysate, 635/667 nm fluorescence, primary screen (AID 1150); conditions: COS7 hTOR1A mutant lysate, 635 nm fluorescence, higher = more signal;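 note: score pools 667 nm emission and signal to noise measuring lysate protein binding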
[10] = tested on: Sonic hedgehog protein (Shh); assay: Sonic hedgehog microarray binding compounds – biochemical, small-molecule microarray, 635/667 nm fluorescence, primary screen (AID 1151); conditions: 635 nm fluorescence, higher = more signal;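 note: Shh protein binding to compounds spotted on small-molecule microarray slides; score combines spot fluorescence intensity with signal-to-noise across triplicate slides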
[11] = optical density shifts of acrAB sulA E. coli – strain DRC41, OD650, 48 h, E. coli filamentation inducer project, primary screen (AID 1152); conditions: higher = more signal, called active from +8 up or from −8 down;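 note: E. coli MC1000 strain DRC41 lacking acrAB efflux pump and sulA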
[12] = probe aLefty1 binding on compound microarray – biochemical, small-molecule microarray, 635/667 nm fluorescence, primary screen (AID 1153); conditions: higher = more signal;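 note: score merges spot fluorescence with signal-to-noise ratio from the scanned slide images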
[13] = plasmodial surface anion channel blockers, osmotic lysis – cell-based, P. falciparum Indochina, OD700, 1 h, primary screen (AID 1154); conditions: P. falciparum Indochina infected RBC osmotic lysis, higher = more signal, called active from +8 up or from −8 down
[14] = plasmodial surface anion channel blockers, osmotic lysis – cell-based, P. falciparum Indochina, OD700, 2 h, primary screen (AID 1155);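 note: lysis reports solute entry through the parasite surface anion channel PSAC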; conditions: P. falciparum Indochina infected erythrocytes, higher = more signal, called active from +8 up or from −8 down
[15] = changes in parasitized red cell lysis, either direction – P. falciparum Indochina, OD700, 3 h, PSAC antagonist project, primary screen (AID 1156); conditions: P. falciparum-infected erythrocytes, osmotic lysis, higher = more signal, called active from +8 up or from −8 down
[16] = plasmodial surface anion channel blockers, osmotic lysis – cell-based, P. falciparum Indochina, OD700, 18 h, primary screen (AID 1157); conditions: P. falciparum Indochina infected erythrocytes, osmotic lysis OD700, 18 h; higher = more signal, called active from +8 up or from −8 down
[17] = S6 kinase pathway phospho-S6 level changes – cell-based, A549, cytoblot, luminescence, serum-stimulated, primary screen (AID 1158); conditions: 5 h, higher = more signal;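 note: serum-stimulated A549 lung adenocarcinoma cells; signal is phosphorylated S6 detected by cytoblot immunostaining with HRP secondary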
[18] = target: NADPH oxidase 2 (Homo sapiens) (UniProt P04839); assay: compounds shifting NOX2 Amplex Red fluorescence – cell-based, HEK293-NOX2, PMA-stimulated, NOX inhibitor project, primary screen (AID 1159); conditions: 45 min, higher = more signal, called active from +8 up or from −8 down; note: test concentration not given here
[19] = target: NADPH oxidase 4 (Homo sapiens) (UniProt Q9NPH5); assay: compounds shifting NOX4 Amplex Red fluorescence – cell-based, HEK293-NOX4, tetracycline-induced, NOX inhibitor project, primary screen (AID 1160); conditions: HEK293-NOX4, Amplex Red H2O2 fluorescence, 45 min; higher = more signal, called active from +8 up or from −8 down
[20] = target: NADPH oxidase 5 (Homo sapiens) (UniProt Q96PH1); assay: compounds shifting NOX5 Amplex Red fluorescence – cell-based, HEK293-NOX5, NOX inhibitor project, primary screen (AID 1161); conditions: HEK293-NOX5, ionomycin, 45 min, higher = more signal
NADPH oxidase 5 (Homo sapiens), sequence (Q96PH1 whole entry, looked up): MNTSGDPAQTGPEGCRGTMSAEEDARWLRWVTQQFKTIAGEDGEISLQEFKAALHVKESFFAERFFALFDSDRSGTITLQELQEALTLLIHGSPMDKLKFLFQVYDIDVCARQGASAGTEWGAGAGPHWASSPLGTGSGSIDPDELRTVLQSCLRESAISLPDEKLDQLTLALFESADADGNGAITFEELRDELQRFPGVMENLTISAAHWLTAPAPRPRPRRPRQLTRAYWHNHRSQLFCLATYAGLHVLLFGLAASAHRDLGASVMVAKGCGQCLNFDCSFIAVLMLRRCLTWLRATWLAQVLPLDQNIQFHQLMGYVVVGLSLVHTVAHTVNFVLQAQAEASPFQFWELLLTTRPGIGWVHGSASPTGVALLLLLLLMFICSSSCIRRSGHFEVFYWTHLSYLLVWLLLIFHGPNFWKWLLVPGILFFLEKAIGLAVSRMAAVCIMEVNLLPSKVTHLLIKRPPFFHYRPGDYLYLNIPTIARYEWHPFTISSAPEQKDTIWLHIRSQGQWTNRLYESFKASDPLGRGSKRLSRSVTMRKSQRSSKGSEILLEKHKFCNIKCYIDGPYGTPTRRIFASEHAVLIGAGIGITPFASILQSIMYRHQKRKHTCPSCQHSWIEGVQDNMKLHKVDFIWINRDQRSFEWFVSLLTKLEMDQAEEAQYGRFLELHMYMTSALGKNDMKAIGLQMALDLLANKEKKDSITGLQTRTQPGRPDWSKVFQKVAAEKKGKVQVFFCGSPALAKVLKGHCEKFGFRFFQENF

NADPH oxidase 4 (Homo sapiens), sequence (Q9NPH5 whole entry, looked up): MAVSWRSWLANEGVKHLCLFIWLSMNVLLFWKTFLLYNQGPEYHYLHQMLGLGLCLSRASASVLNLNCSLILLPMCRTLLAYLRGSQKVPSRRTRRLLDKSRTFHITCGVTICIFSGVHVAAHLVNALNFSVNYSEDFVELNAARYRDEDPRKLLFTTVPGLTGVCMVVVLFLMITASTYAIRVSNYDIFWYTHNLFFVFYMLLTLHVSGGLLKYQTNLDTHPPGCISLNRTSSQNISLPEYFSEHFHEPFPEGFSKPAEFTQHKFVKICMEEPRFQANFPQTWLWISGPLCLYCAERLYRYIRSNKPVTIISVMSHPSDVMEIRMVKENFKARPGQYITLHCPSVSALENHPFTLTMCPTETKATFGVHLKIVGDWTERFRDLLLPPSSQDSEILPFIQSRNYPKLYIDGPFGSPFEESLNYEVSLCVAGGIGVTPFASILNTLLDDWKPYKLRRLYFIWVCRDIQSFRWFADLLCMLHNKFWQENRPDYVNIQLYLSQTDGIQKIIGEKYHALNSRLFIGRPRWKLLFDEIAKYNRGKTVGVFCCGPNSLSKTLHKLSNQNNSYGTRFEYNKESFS
Streptavidin (Streptomyces avidinii), sequence (P22629 whole entry, looked up): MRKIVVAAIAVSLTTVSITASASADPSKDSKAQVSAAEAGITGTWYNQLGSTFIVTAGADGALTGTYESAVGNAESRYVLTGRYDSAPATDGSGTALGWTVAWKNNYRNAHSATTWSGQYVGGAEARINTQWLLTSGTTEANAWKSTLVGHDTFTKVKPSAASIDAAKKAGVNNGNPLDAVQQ
Torsin-1A (Homo sapiens), sequence (O14656 whole entry, looked up): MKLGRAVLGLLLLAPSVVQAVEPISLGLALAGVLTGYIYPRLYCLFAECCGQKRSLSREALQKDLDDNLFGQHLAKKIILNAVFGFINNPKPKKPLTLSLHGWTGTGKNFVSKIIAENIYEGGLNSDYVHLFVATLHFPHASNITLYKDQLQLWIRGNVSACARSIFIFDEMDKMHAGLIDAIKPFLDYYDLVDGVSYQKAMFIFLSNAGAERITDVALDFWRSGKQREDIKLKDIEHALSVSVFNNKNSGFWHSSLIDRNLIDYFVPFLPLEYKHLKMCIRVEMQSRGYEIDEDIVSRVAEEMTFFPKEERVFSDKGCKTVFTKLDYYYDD
NADPH oxidase 2 (Homo sapiens), sequence (P04839 whole entry, looked up): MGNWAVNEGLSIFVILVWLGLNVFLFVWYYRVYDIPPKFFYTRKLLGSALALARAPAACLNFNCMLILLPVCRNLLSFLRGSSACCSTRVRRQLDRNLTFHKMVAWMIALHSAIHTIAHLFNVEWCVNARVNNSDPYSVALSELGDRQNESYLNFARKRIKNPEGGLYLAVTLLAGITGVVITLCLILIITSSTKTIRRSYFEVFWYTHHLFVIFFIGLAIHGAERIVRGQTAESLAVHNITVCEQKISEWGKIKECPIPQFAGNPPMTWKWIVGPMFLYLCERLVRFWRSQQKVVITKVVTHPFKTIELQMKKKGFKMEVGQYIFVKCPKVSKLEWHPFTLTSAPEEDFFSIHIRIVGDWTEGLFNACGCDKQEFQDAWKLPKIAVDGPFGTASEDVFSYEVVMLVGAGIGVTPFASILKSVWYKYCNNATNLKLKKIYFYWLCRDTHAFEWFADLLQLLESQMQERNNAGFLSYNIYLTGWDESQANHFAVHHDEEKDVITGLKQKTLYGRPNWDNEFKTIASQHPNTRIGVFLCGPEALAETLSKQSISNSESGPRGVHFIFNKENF

| Compound | composite z-score [1] | z-score [2] | z-score [3] | z-score [4] | z-score [5] | composite z-score [6] | composite z-score [7] | composite z-score (Torsin-1A (Homo sapiens) [8]) | composite z-score (Torsin-1A (Homo sapiens) [9]) | composite z-score [10] | z-score [11] | composite z-score [12] | z-score [13] | z-score [14] | z-score [15] | z-score [16] | z-score [17] | z-score [18] | z-score [19] | z-score [20] |
| --- | --- | --- | --- | --- | --- | --- | --- | --- | --- | --- | --- | --- | --- | --- | --- | --- | --- | --- | --- | --- |
| C[C@@H](c1ccccc1)N1C(=O)[C@H]2[C@H]3[C@H](O)[C@H](O)CC(=NOC[C@@H](O)COCc4ccco4)[C@@H]3CC[C@H]2C1=O | -0.253 | 0.333 (inactive) | -0.0196 (inactive) | -0.292 (inactive) | 0.236 (inactive) | -0.485 | -0.176 | -0.304 | -0.294 | -0.494 | -0.224 (inactive) | -0.147 | 0.169 (inactive) | 0.32 (inactive) | -0.478 (inactive) | -0.138 (inactive) | 0.403 | 0.215 (inactive) | -1.51 (inactive) | -0.681 |
| CC(CCN1CCc2nc(-c3ccccc3)c(-c3ccccc3)cc2C1)=NO[C@@H](C)c1cn([C@H](CO)Cc2ccccc2)nn1 | -0.107 | -0.802 (inactive) | -0.414 (inactive) | 0.573 (inactive) | -0.795 (inactive) | 0.52 | 0.0131 | 1.62 | 0.482 | 1.25 | -1.44 (inactive) | -0.103 | -0.278 (inactive) | -1.89 (inactive) | 0.0934 (inactive) | -2.16 (inactive) | 1.52 | -7.26 (inactive) | -1.51 (inactive) | -4.19 |
| CC(C)(C)N1C(=O)[C@H]2[C@H]3[C@H](O)[C@H](O)CC(=NO[C@@H]4O[C@H](CO)[C@@H](O)[C@H](O)[C@H]4O)[C@@H]3CC[C@H]2C1=O | 0.324 | -2.45 (inactive) | 0.0108 (inactive) | 0.518 (inactive) | 0.217 (inactive) | -0.223 | 0.0051 | 0.217 | 0.254 | 1.53 | 0.383 (inactive) | -0.147 | 1.13 (inactive) | 0.0656 (inactive) | -0.689 (inactive) | 0.106 (inactive) | -0.345 | 1.01 (inactive) | -0.022 (inactive) | -2.07 |
| CC(C)[C@@H](OCc1ccccc1)[C@H](C)C=NOC[C@@H](C)[C@H](OCc1ccccc1)C(C)C | 0.187 | 0.459 (inactive) | 0.627 (inactive) | 0.471 (inactive) | -0.144 (inactive) | 0.118 | -0.128 | 0.256 | 0.204 | 0.256 | 0.52 (inactive) | 0.233 | 0.641 (inactive) | 0.369 (inactive) | -0.423 (inactive) | -0.222 (inactive) | -0.591 | -0.537 (inactive) | -0.184 (inactive) | -0.948 |
| CO[C@@H]1COC(=O)CC=C[C@@H](C)[C@@H]2C=C[C@H](O)[C@@H](COC(=O)[C@H](C)NC(=O)CC=C[C@H]1C)O2 | 0.0389 | -2.59 (inactive) | -0.972 (inactive) | -0.324 (inactive) | 0.194 (inactive) | -0.408 | -0.265 | 1.44 | 1.81 | 2.13 | 0.457 (inactive) | -0.626 | -0.761 (inactive) | -1.27 (inactive) | 0.564 (inactive) | -2.4 (inactive) | -0.309 | -0.573 (inactive) | 0.165 (inactive) | 0.605 |
| C[C@@H](c1ccccc1)N1C(=O)[C@H]2[C@H]3[C@H](O)C=CC(=O)[C@@H]3CC[C@H]2C1=O | -0.143 | -1.8 (inactive) | 0.715 (inactive) | 0.247 (inactive) | -0.323 (inactive) | 0.831 | 0.0422 | 0.445 | 0.0746 | 0.593 | -0.0347 (inactive) | -0.193 | -0.352 (inactive) | 0.101 (inactive) | -0.555 (inactive) | -0.284 (inactive) | 0.674 | 1.56 (inactive) | -0.0276 (inactive) | -0.276 |
| Cc1ccc(S(=O)(=O)N[C@@H]2COC(=O)[C@H](C)COC(=O)CC=C[C@H]2C)cc1 | 0.0114 | 0.405 (inactive) | 0.317 (inactive) | 0.0676 (inactive) | -0.262 (inactive) | 0.134 | -0.224 | 1.06 | 0.615 | 1.91 | -0.786 (inactive) | -0.0493 | 0.345 (inactive) | 0.408 (inactive) | 0.563 (inactive) | -0.0893 (inactive) | -0.648 | -0.108 (inactive) | 0.174 (inactive) | 0.343 |
